Laboratory results published in PubChem BioAssay (EPA / NIEHS).
Active and inactive are the calls of the source. Rule for the calls: active = hit-call score of the fitted dose curve at least 0.9, where 1 is the maximum; inactive = score below 0.9.

These compounds were tested on Early growth response protein 1 (EGR1) transcription factor, EGR1 (gene 1958) (assay: LTEA_HepaRG_EGR1: Life Technologies and Expression Analysis (LTEA) Assay for Early growth response protein 1 (EGR1) transcription factor using HepaRG (AID 2283490)). Conditions: mRNA level, 48 h; actives raise or lower the signal.
Protocol: LTEA_HepaRG is a cell based, multiplexed-readout assay that uses HepaRG, a human liver cell line, with measurements taken at 48 hours after chemical dosing on a 96-well plate.LTEA_HepaRG_EGR1 is one of 102 assay component(s) measured in the LTEA HepaRG cell culture assay. It is a marker of Cell proliferation, survival, death.Data from the assay component LTEA_HepaRG_EGR1 was analyzed into 1 endpoint. This assay endpoint, LTEA_HepaRG_EGR1, was analyzed with bidirectional fitting relative to DMSO as the negative control and baseline of activity. Using a type of inducible reporter, measures of mRNA induction for gain or loss-of-signal activity can be used to understand regulation of transcription factor activity. To generalize the intended target to other relatable targets, this assay endpoint is annotated to the dna binding intended target family, where the subfamily is zinc finger.
A total of 1060 chemcials from the ToxCast library were tested in eight-point concentration-response experiments. Cell culture and cytotoxicity assays were conducted at Thermo Fisher Scientific's Custom Services facility (Madison, WI). A single lot of human HepaRG cells (Thermo Fisher Scientific, Frederick, MD) was used for the cell culture experiments. 96-well format collagen type I coated plates of human HepaRG cells were prepared using established methods. Briefly, cryopreserved HepaRG cells were thawed, plated at a density of approximately 100,000 cells/well in HepaRG Thaw, Plate, and General Purpose media (HPRG770, Thermo Fisher Scientific), and incubated for 48 hours. 0.5% DMSO was selected as vehicle control to balance the requisite need of DMSO in HepaRG cultures to maintain differentiation (for example, baseline metabolism, proportions of hepatocytes vs. cholangiocytes), while enabling further hepatic receptor pathway activation (for example, PXR and CAR) in response to chemical exposure. 48 hours after plating, the culture medium was replaced with HepaRG Serum-Free Incudtion Media. Cells were exposed to each test chemical in duplicate and maintained in CO2 incubators for another 48 hours. Chemical plates were thawed to room temperature and 200x concentrations of treatment groups were prepared. 8-point conentration-reponse curves were made with the highest exposure at 100 uM, followed by half-log dilutions, all in 0.5% DMSO. Each test plate contained variouse controls, induction positive controls (1mM phenobarbital), cytotoxicity positive controls ([…] aflatoxin B1), vehicle controls (0.5% DMSO), and total lysis controls (0.5% DMSO). Cell morphology images were taken using an Essen IncuCyte FLR automated microscope, with six 96-well plates imaged in about 24 minutes. Images were captured and exported and JPEG files. Spent culture media was transfered to black-well plates for the LDH assay, and remaining media was sorted at -80 C for later use. Cells were treated with RLT buffer and frozen until shipped for gene expression analysis. Total RNA was isolated from the cell suspension in 75 uL of Buffer RLT (Qiagen, Germantown, MD 20874) by Quintiles/Expression Analysis (Durham, NC) using a custom isolation procedure. Total RNA from each plate well was transferred to a preamplification plate. Fluidigm's 96.96 Dynamic ArrayTM (Fluidigm, Amsterdam, the Netherlands) technology was used for gene expression analyses by quantitative reverse transcription polymerase chain reaction (qRT-PCR, performed by Quintiles/Expression Analysis, Durham, NC)89. Standard TaqManTM Assays (Applied Biosystems/ThermoFisher Scientific, Foster City, CA) were used to assess the expression of 93 genes selected based on their selectivity and sensitivity to important hepatic receptors known to be modulated by environmental chemicals; importance in human hepatocyte functionality; and hepatotoxicity. […]

Question: Which outcome does the source give for `CCCCCCCCCC` here?
Answer: Its outcome is “inactive”.

Question: How did the outcome turn out when `CCCCCCCCCCCCCCO` was run?
Answer: Its outcome is “inactive”.

Question: `O=C(NO)C1(NS(=O)(=O)c2ccc(Oc3ccc(F)cc3)cc2)CCOCC1` was tested. Which outcome did it give?
Answer: The outcome was “inactive”.

Question: For `CCCCCCCC1CCC(=O)O1` (stereo not given), which outcome is on record?
Answer: Its outcome is “inactive”.

Question: For `c1ccc2cc3ccccc3cc2c1`, which outcome is on record?
Answer: Its outcome is “inactive”.

Question: `O=C(O)c1cccc(C(=O)O)c1` was tested. Which outcome did it give?
Answer: Its outcome is “inactive”.

Question: Which AC50 does the source give for `CC(C)C(=O)Nc1ccc([N+](=O)[O-])c(C(F)(F)F)c1` here?
Answer: The AC50 was 81.9 µM (active).

Question: `CCCCCCCCN(C)C` was tested. Which outcome did it give?
Answer: Its outcome is “inactive”.

Question: `CC1(C)C(=O)N(Cl)C(=O)N1Cl` was tested. Which outcome did it give?
Answer: The outcome was “inactive”.

Question: With `CCCCCCOC(=O)CC(CC(=O)OCCCCCC)(OC(=O)CCC)C(=O)OCCCCCC` as the compound, how does the outcome read?
Answer: The outcome was “inactive”.

Question: For `O=C(O)[C@H](O)[C@@H](O)C(=O)O`, which outcome is on record?
Answer: Its outcome is “inactive”.

Question: `C=CCc1cc(S(=O)(=O)c2ccc(O)c(CC=C)c2)ccc1O` was tested. Which outcome did it give?
Answer: Its outcome is “inactive”.

Question: `O=S1(=O)CCCO1` was tested. Which outcome did it give?
Answer: The outcome was “inactive”.

Question: How did the outcome turn out when `CCOC(N)=O` was run?
Answer: Its outcome is “inactive”.

Question: `OC(Cn1cncn1)(Cn1cncn1)c1ccc(F)cc1F` was tested. Which outcome did it give?
Answer: The outcome was “inactive”.

Question: `COCc1nnc(-c2ccc[n+]([O-])c2)n1-c1c(Cl)c(Cl)cc2[nH]c(=O)c(=O)[nH]c12` was tested. Which outcome did it give?
Answer: Its outcome is “inactive”.

Question: How did the outcome turn out when `OCCOCCOCCO` was run?
Answer: Its outcome is “inactive”.

Question: Which outcome does the source give for `OCCNCCO` here?
Answer: Its outcome is “inactive”.

Question: For `Cn1c(=O)c2[nH]cnc2n(C)c1=O`, which outcome is on record?
Answer: Its outcome is “inactive”.

Question: `OC(CCl)CCl` was tested. Which outcome did it give?
Answer: The outcome was “inactive”.

Question: Which AC50 does the source give for `Cc1nccn1-c1ccc(Sc2cccc(C3(C(N)=O)CCOCC3)c2)cc1` here?
Answer: The AC50 was 21.9 µM (active).

Question: `C[C@]12C=CC(=O)C=C1CC[C@H]1[C@@H]3C[C@@H](O)[C@](O)(C(=O)CO)[C@@]3(C)C[C@H](O)[C@@]12F` was tested. Which outcome did it give?
Answer: Its outcome is “inactive”.

Question: How did the outcome turn out when `Cc1ncc([C@@H](CCCCCCc2ccc3c(n2)NCCC3)CC(=O)O)cn1` was run?
Answer: The outcome was “inactive”.

Question: For `COc1cc(C(C)C)c2c(c1)S(=O)(=O)N(COc1cc(=O)n3cccc(OCCN4CCCCC4)c3n1)C2=O`, which AC50 is on record?
Answer: Its AC50 is 15.4 µM (active).

Question: `CCOc1ccc2[nH]cc(C(=O)NCc3ccccc3)c(=O)c2n1` was tested. Which outcome did it give?
Answer: Its outcome is “inactive”.

Question: With `c1ccc(C(O[C@@H]2CCCN(CCc3ccc4c(c3)OCO4)C2)c2ccccc2)cc1` as the compound, how does the AC50 read?
Answer: The AC50 was 84.1 µM (active).

Question: `CC(C)CCCCCCOC(=O)C1CCCCC1C(=O)OCCCCCCC(C)C` (stereo not given) was tested. Which outcome did it give?
Answer: Its outcome is “inactive”.

Question: Which outcome does the source give for `CCCc1ccccc1` here?
Answer: Its outcome is “inactive”.

Question: How did the outcome turn out when `COc1cc2c(c(OC)c1OC)-c1ccc(OC)c(=O)cc1[C@@H](NC(C)=O)CC2` was run?
Answer: The outcome was “inactive”.

Question: How did the outcome turn out when `O=C(O)c1ccc2c(c1)nc(C(=O)NC1CCN(C3CC3)CC1)n2Cc1cc(-c2ccc(Cl)s2)on1` was run?
Answer: The outcome was “inactive”.

Question: `NC(=O)NN=Cc1ccc([N+](=O)[O-])o1` was tested. Which outcome did it give?
Answer: Its outcome is “inactive”.

Question: How did the outcome turn out when `c1ccc2ncccc2c1` was run?
Answer: Its outcome is “inactive”.

Question: How did the outcome turn out when `O=c1[nH]cnc2c1ncn2[C@H]1CC[C@@H](CO)O1` was run?
Answer: Its outcome is “inactive”.

Question: Which outcome does the source give for `NC(=O)N(O)[C@@H]1COc2cc(OCc3ccccc3)ccc21` here?
Answer: The outcome was “inactive”.

Question: With `NNC(=O)c1ccncc1` as the compound, how does the outcome read?
Answer: Its outcome is “inactive”.

Question: Which outcome does the source give for `NC(N)=O` here?
Answer: The outcome was “inactive”.

Question: Which outcome does the source give for `CC(C)CC(C)O` (stereo not given) here?
Answer: Its outcome is “inactive”.

Question: For `CCCC(CCC)C(=O)O`, which outcome is on record?
Answer: Its outcome is “inactive”.

Question: How did the outcome turn out when `COS(C)(=O)=O` was run?
Answer: The outcome was “inactive”.

Question: With `CCCCCOC(C)=O` as the compound, how does the outcome read?
Answer: Its outcome is “inactive”.
